MARV entry inh: inhibitors of Marburg virus binding or entry into cells; Marburg virus pseudotype entry/binding inhibition, cell-based; Potency, µM (doses to about 49.2 µM), inactives show at the highest dose activity change, negative = inhibition, most hits filed as inhibitors; 18,000 compounds, 6.5% hits; AID 720532
Lassa entry: Lassa virus entry inhibition; Lassa virus pseudotyped entry inhibition, cell-based qHTS; Potency, µM (series often up to 49.2 µM), without a hit: at the top dose activity change, negative = inhibition, usual class: inhibitors; 18,000 compounds, 4.1% hits; AID 720533
Active calls of the source: *; ? = inconclusive; . = no result given; [ ] = remark or other dose. A selection: hits, their analogues and other compounds. The true share with any hit is near 8%. The call rests on the fitted dose curve; tested in HEK293 cells. On the % scale 0 is the no-effect control and ±100 the full control effect; potency means the concentration at half of the fitted maximal effect.

SMILES	MARV entry inh	Lassa entry
O=C1C(Nc2ccccc2)=CC(=O)c2ncccc21	5.6µM*	11µM*
CC(C)C[C@H]1COc2cc(NCCO)ccc2S(=O)(=O)N1	1%	50%
C=CC1=C(C(=O)O)N2C(=O)[C@@H](NC(=O)/C(=N\O)c3csc(N)n3)[C@H]2SC1 (stereo in doubt)	-11%	-4%
CCCC(=O)O[C@]1(C(=O)COC(=O)CC)[C@@H](C)C[C@H]2[C@@H]3CCC4=CC(=O)C=C[C@]4(C)[C@@]3(F)[C@@H](O)C[C@@]21C	11µM*	?
CSc1ncccc1C(=O)NCCN1Cc2ccccc2OC(c2ccccc2F)C1 (configuration not stated)	0%	-25%
COc1ccc(CCN(C)CCCOc2ccc(S(=O)(=O)c3[nH]c4ccccc4c3C(C)C)cc2)cc1OC	4µM*	14µM*
NCCc1ccccc1	13%	19%
COc1ccc(C2c3[nH]c4ccccc4c3CC3C(=O)N(CCc4ccc(OC)c(OC)c4)CC(=O)N32)cc1 (configuration not stated)	-25%	-18%
CNCC/C=C/c1cccnc1	-4%	-23%
CC[C@]1(O)CC2CN(CCc3c([nH]c4ccccc34)[C@@](C(=O)OC)(c3cc4c(cc3OC)N(C)[C@H]3[C@@](O)(C(N)=O)[C@H](O)[C@]5(CC)C=CCN6CC[C@]43[C@@H]65)C2)C1 (some centres not stated)	?	-34%
OC[C@H]1OC(O)(CN2CCOCC2)[C@H](O)[C@@H]1O (some centres not stated)	5%	-19%
C=CCOC(=O)N[C@@H](c1cccs1)C(C(C)=O)C(C)=O	?	-3%
Cc1cccc2c(Nc3ccc4c(c3)OCO4)nc(CN3CCC(N4CCCCC4)CC3)nc12	10µM*	22µM*
C=C1CC[C@H](O)CC1=C/C=C1\CCC[C@]2(C)[C@@H]([C@H](C)CCCC(C)(C)O)CC[C@@H]12	12%	13µM*
OCc1cccnc1	36%	5%
COC(=O)C[C@H]1c2ccccc2C2=C(C[C@@H](C)[C@H]3C(=O)N(c4ccccc4)C(=O)[C@@H]23)N1C(=O)OC	-16%[8.59 µM]	.
CC(C)COC[C@H](CN(Cc1ccccc1)c1ccccc1)N1CCCC1	6.3µM*	-24%[17.8 µM]
c1ccc2sc(SSc3nc4ccccc4s3)nc2c1	2%	-10%
CC(C)[C@@H](CC(=O)N[C@@H]1CCNC[C@H]1C(=O)N[C@H](CC(=O)N[C@@H](CCC(=O)O)CC(=O)O)Cc1c[nH]c2ccccc12)NC(=O)C[C@H](Cc1ccccc1)NC(=O)[C@@H]1CNCC[C@H]1N	7%	-5%
C[N+](C)(C)CC#CCOC(=O)Nc1cccc(Cl)c1	3%	-13%
CCN(CC)CCCC(C)Nc1cc(/C=C/c2ccccc2Cl)nc2cc(Cl)ccc12 (configuration not stated)	16µM*	?
CC(=O)OC1CCC23C(=O)OC45CCC(C6=CC(=O)OC6)C4(C)CCC2C5CCC3(O)C1 (configuration not stated)	0.56µM*	1.3µM*
O=C(O)c1ccc2[nH]cc(CCCCN3CC=C(c4ccccc4)CC3)c2c1	?	-4%
COc1ccc(CN2CCc3nnc(CNC(=O)c4cc(C)oc4C)n3CC2)c2ccccc12	-11%	-7%
CC[C@H]1C(c2ccccc2)=NN(c2ccccc2)[C@@H]1CO	6%	-10%
SMILES	MARV entry inh	Lassa entry
COC(=O)[C@@H]1C[C@@H](NC(=O)c2cccc3c(C)c(C)[nH]c23)CN1Cc1cccc2ccccc12	1.8µM*	3.5µM*
O=C(O)C(Cl)Cl	-4%	-10%
COCC(=O)O[C@]1(CCN(C)CCCc2nc3ccccc3[nH]2)CCc2cc(F)ccc2[C@@H]1C(C)C	8.9µM*	20µM*
Cc1ccc([C@H]2C[C@@H](O)[C@H](n3cc(C4CC4)nn3)CN2Cc2cccs2)cc1	-17%	.
N[C@@H](CCCP(=O)(O)O)C(=O)O	-8%	5%
CCCCCCCC(=O)O	3%	-2%
Cc1nnc2n1-c1sc(Br)cc1C(c1ccccc1Cl)=NC2	1%	?
CN1CCN(CCCN2c3ccccc3Sc3ccc(S(=O)(=O)N(C)C)cc32)CC1	?	-13%[17.8 µM]
Cc1ccccc1CN1[C@@H](C)[C@@H](c2ccccc2)Oc2c(Cl)cccc2S1(=O)=O	11%	13%
CC(=O)Nc1c2sscc-2n(C)c1=O	11µM*	10µM*
O=C1NCCN1CCN1CCC(c2cn(-c3ccc(F)cc3)c3ccc(Cl)cc23)CC1	11µM*	22µM*
FC(F)(F)CNc1nccc(-c2cnn3ncccc23)n1	-4%	.
